This is a sample that favours compounds with a hit; in the whole collection about 0.97% have one here.
CIT2-GFP yeast: yeast TOR pathway CIT2-GFP modulation | S. cerevisiae CIT2-GFP strain, flow cytometry, 3 h; 100 means same as DMSO wells | GFP response vs DMSO, % at 10 µM | 320,000 tested, 0.065% active;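 active = GFP response relative to DMSO above a set limit, near the screen mean plus 3 SD, cut at about 150% in these data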;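 note: ratio of well median GFP fluorescence to mean of DMSO wells on the plate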
LAP4-GFP MLPCN: yeast TOR pathway LAP4-GFP modulation; 320,000 tested, 0.34% active; AID 2023; S. cerevisiae LAP4-GFP multiplex, flow cytometry GFP, 3 h; median GFP as percent of DMSO wells; GFP response vs DMSO, % at 10 µM;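 active = GFP response vs DMSO above a set limit, about the screen mean plus 3 SD, cut at about 150% in these data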
MEP2 TOR yeast: modulators of TOR pathway MEP2-GFP in S. cerevisiae. S. cerevisiae MEP2-GFP strain, flow cytometry GFP, 3 h; 100% = DMSO control level. GFP response vs DMSO, % at 10 µM. 330,000 tested, 0.51% active;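 active = GFP response versus DMSO above a set limit, roughly screen mean plus 3 SD, cut at about 180% in these data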;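 note: median GFP fluorescence of the barcode-gated MEP2-GFP cells per well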
AGP1-GFP MLPCN: modulators of TOR pathway AGP1-GFP in S. cerevisiae. S. cerevisiae AGP1-GFP multiplex flow cytometry, 3 h; GFP as percent of DMSO wells. GFP response vs DMSO, % at 10 µM. 320,000 tested, 0.02% active. AID 2066;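 active = GFP response relative to DMSO above a set limit, near screen average plus 3 SD, cut at about 150% in these data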;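 note: median GFP channel fluorescence of the gated AGP1 strain per well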
JMJD2C inh: inhibitors of human GASC-1 (JMJD2C) demethylase; 330,000 tested, 0.069% active; GST-JMJD2C(1-420) H3K9me3 demethylation, DELFIA europium; inhibition, % at 2.35 µM; Q9H3R0; AID 2099;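 active = more than half of a compound's replicate wells show inhibition beyond 50%, single wells judged on their own value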;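 note: signal counts dimethyl H3K9 product captured on neutravidin plate; 0% = median of DMSO wells and 100% = 0.3 times that DMSO median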
Target sequence (Q9H3R0 1-420 limits assumed): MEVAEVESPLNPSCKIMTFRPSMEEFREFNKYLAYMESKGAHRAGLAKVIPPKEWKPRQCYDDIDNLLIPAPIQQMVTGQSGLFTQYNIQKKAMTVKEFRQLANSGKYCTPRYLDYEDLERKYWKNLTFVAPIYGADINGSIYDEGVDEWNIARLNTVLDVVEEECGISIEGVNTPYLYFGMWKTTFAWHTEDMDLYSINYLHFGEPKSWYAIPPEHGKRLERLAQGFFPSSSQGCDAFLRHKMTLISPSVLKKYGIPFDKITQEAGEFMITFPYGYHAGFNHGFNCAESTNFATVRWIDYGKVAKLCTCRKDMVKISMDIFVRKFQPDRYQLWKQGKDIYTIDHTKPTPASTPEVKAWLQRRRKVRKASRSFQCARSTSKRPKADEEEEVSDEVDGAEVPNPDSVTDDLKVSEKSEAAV
RPL19A-GFP yeast: alters RPL19A-GFP fluorescence in TOR pathway yeast screen | S. cerevisiae RPL19A-GFP strain, flow cytometry, 3 h; hits give low values | percent response vs DMSO, % at 10 µM | 330,000 tested, 0.3% active | AID 2025;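 active = percent response vs DMSO below 50%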;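 note: median channel GFP fluorescence of the barcoded RPL19A-GFP strain; ratio of sample median GFP to plate DMSO average so 100% = DMSO; lower means less RPL19A-GFP as with rapamycin TOR inhibition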
LAP4-GFP pick2: yeast LAP4-GFP modulation, second cherry pick; shares compounds with LAP4-GFP MLPCN; GFP response vs DMSO, % at 10 µM; 590 tested, 20% active; AID 2621; S. cerevisiae LAP4-GFP strain, flow cytometry GFP, 3 h;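 active = GFP signal as percent of the solvent control above about 150%, meaning raised reporter expression, limit read from the data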;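 note: ratio of well median GFP fluorescence to plate DMSO mean so 100% = DMSO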
MEP2 cherry2: reconfirmed MEP2-GFP TOR pathway modulator in yeast; GFP response vs DMSO, % at 10 µM; 590 tested, 10% active; AID 2622; shares compounds with LAP4-GFP MLPCN; S. cerevisiae MEP2-GFP strain, flow cytometry GFP, 3 h;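 active = GFP signal above 150% of the solvent control wells, that is a rise of more than half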;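 note: median channel GFP fluorescence of all gated yeast cells per well; ratio of median GFP to plate DMSO average so 100% = DMSO level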
RPL19A GFP CP2: second confirmation of modulators of TOR reporter RPL19A-GFP in yeast; shares compounds with LAP4-GFP MLPCN; S. cerevisiae RPL19A-GFP strain, flow cytometry GFP, 3 h; hits give low values; 100% means same as DMSO wells; GFP response vs DMSO, % at 10 µM; 590 tested, 3% active; AID 2623;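 active = under 65% GFP response relative to DMSO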;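 note: median GFP channel fluorescence per well over the all cells gate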
CIT2 GFP CP2: yeast CIT2-GFP TOR reporter modulation, second cherry pick; S. cerevisiae CIT2-GFP strain, flow cytometry GFP, 3 h; DMSO control wells read 100%; shares compounds with LAP4-GFP MLPCN; 590 tested, 8% active; GFP response vs DMSO, % at 10 µM;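 active = GFP response vs DMSO above about 150%, limit read from the data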;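 note: median green fluorescence per well over all gated yeast cells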
AGP1-GFP pick2: reconfirmed modulator of AGP1-GFP TOR reporter in yeast; percent response vs DMSO, % at 10 µM; AID 2643; S. cerevisiae AGP1-GFP strain, flow cytometry GFP, 3 h; shares compounds with LAP4-GFP MLPCN; 590 tested, under 10 active;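 active = over 150 percent of DMSO response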;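 note: median GFP channel fluorescence over all cells without mother daughter split; sample median GFP divided by mean DMSO control so 100% equals DMSO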
Yeast autofluor: yeast s288c autofluorescence artifact, counter-screen. fluorescence change (kMESF span) at 33 µM. S. cerevisiae s288c, 520 nm autofluorescence, flow cytometry, 3 h; hits give high values; zero means same as solvent-only cells. shares compounds with LAP4-GFP MLPCN. 610 tested, under 10 active;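 active = fluorescence span over the dose series, or activity score, above about 33, limit read from the data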
s288c autofl DR: TOR screen hit shows autofluorescence in yeast s288c. shares compounds with LAP4-GFP MLPCN. S. cerevisiae s288c parental, compound autofluorescence, flow cytometry, 3 h. fluorescence change (span) at 33 µM. 110 tested, under 10 active. AID 488829;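 active = fluorescence change span, or the activity score built from it, above 25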
TORC1 bypass gr: stops wildtype yeast growth while TORC1 bypass cells still grow; shares compounds with LAP4-GFP MLPCN; S. cerevisiae BY4741 spot growth rating, 48-72 h; hits give low values; growth rating (0-3) at 30 µM; 120 tested, under 10 active; AID 504456;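 active = growth rating at most 1 for wild type yeast while the TORC1 bypass strain still grows fully, rated 3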
Active calls of the source: *; / = no result shown; + = active, no number.

SMILES	CIT2-GFP yeast	LAP4-GFP MLPCN	MEP2 TOR yeast	AGP1-GFP MLPCN	JMJD2C inh	RPL19A-GFP yeast	LAP4-GFP pick2	MEP2 cherry2	RPL19A GFP CP2	CIT2 GFP CP2	AGP1-GFP pick2	Yeast autofluor	others
Cc1ccc(C2CC(=O)Oc3cc(O)ccc32)cc1 (centres undefined)	70	180*	97	90	-7	75	115	138	89	100	111	/
CCC1(c2ccc(F)cc2)NC(=O)N(CC(=O)N(C)C2CCS(=O)(=O)C2)C1=O (centres undefined)	111	101	100	105	-3	100	/	/	/	/	/	/
CN(C(=O)COC(=O)c1cc(S(=O)(=O)N2CCCCC2)ccc1Cl)c1ccccc1	85	98	90	94	-5	95	/	/	/	/	/	/
NC(=O)CC(NSc1ccccc1[N+](=O)[O-])C(=O)O (centres undefined)	112	138	97	110	14	93	/	/	/	/	/	/
CCO[C@H]1OC(C(=O)N2CCOCC2)=C[C@@H](c2cn(C(C)=O)c3ccccc23)[C@@H]1CCCO	111	223*	507*	120	1	74	99	96	100	103	100	/
O=C(c1ccc(C(=O)N2CCCc3ccccc32)s1)N1CCCc2ccccc21	67	171*	115	103	0	84	125	164*	101	118	142	1.3	s288c autofl DR=0.66;TORC1 bypass gr=2
Clc1cnc(N/N=C/c2ccco2)c(Cl)c1	102	102	98	105	5	105	/	/	/	/	/	/
CCOC(=O)Cn1cc(/C=C/[N+](=O)[O-])c2ccccc21	76	154*	94	93	-1	92	/	/	/	/	/	0.31
CCSc1ccc(-c2nn(-c3ccccc3)cc2/C=C(/C#N)C(=O)NC)cc1	82	74	171	68	-2	60	92	94	102	110	95	/
CC(C)Oc1ccc(C(=O)NCc2cccs2)cc1	86	169*	93	104	-3	79	102	98	100	93	98	/
CCc1ccc(CCC(=O)Nc2sc3c(c2C#N)CCCC3)o1	97	97	94	98	51*	99	/	/	/	/	/	/
C#CCOCCOCCOCCNc1nc(N2CCN(C(=O)CCCCCCCCCCNC(=O)[C@H](CCCCN)n3cc(CCCC(=O)O)nn3)CC2)nc(N2CCN(C(=O)CCCCCCCCCCNC(=O)[C@H](CCCN=C(N)N)n3cc(C[C@@H](C)CC)nn3)CC2)n1	80	178*	99	86	6	81	108	165*	92	103	110	0
CC(=O)Nc1cccc(NC(=O)CS(=O)(=O)c2cn(CC(=O)N(C(C)C)C(C)C)c3ccccc23)c1	142	108	114	108	-16	96	/	/	/	/	/	/
Cc1nc2ccc(NC(=O)c3oc4ccc(F)cc4c3C)cc2s1	+	884*	+	266*	39	261	96	105	100	90	94	0
Cc1cc(NC(=O)c2cccnc2)ccc1NC(=O)c1cc2ccccc2o1	92	96	92	94	-22	93	/	/	/	/	/	/
COc1ccc(C2=CC(=O)CC(c3ccc(OC)cc3)C2)cc1 (centres undefined)	77	121	90	99	-6	99	/	/	/	/	/	/
Cc1ccc(N(C(=O)c2ccc(S(=O)(=O)N3CCOCC3)cc2)C2C=CS(=O)(=O)C2)cc1 (centres undefined)	94	102	102	98	-1	99	/	/	/	/	/	/
CCCc1c(O)nc(SCCN(CC)CC)n(C(=O)c2ccccc2)c1=O	115	116	248*	28	-24	36*	97	102	99	96	99	/
CCC(=O)Nc1ccc(NC(=O)c2cc3ccccc3o2)c(OC)c1	104	101	99	110	6	102	/	/	/	/	/	0.1
CCOc1ccc(CN(C)C(=O)c2cccc(S(=O)(=O)N3CCCC3)c2)cc1OC	99	99	99	107	-2	100	/	/	/	/	/	/
CN(C)C(/C=C/Nc1ccc(Br)cc1)=C(C#N)C#N	/	88	87	88	27	86	/	/	/	/	/	/

Assay outcomes (PubChem)
